# Reference: PubChem BioAssay (NCATS)
# Inconclusive results are not listed. Some compounds were tested as several samples or in several runs, with calls that do not always agree. Calls of active or inactive are those of the source. The call rests on the fitted dose curve; in most records, active means well fitted inhibition curve with a large enough effect; inconclusive means small, poorly fitted or top-dose-only effect; inactive means flat fitted curve, though single readings scatter.
# Assay: Drug repurposing screens with cells derived from glioblastoma tumor samples (AID 1345199); further: nearly all actives have a fitted effect of over 40% in size
# Conditions: GBM patient neurospheres viability, ATP luminescence, 48 h
# Description: CD133+ cells were isolated from GBM patient biopsies and cultured as neurospheres. Neurospheres from four patients were used to screen the NCATS pharmaceutical collection (NPC) library of approved drugs and bioactive compounds. […] The neurospheres were incubated with drugs for 48 hours in 1536-well format, then assayed with an ATP content cell viability assay. […] These hits were cherry picked to confirm activity in the four original GBM lines screened plus three other slower growing GMB lines (unable to yield enough cells for a full primary screen). Variable activities of the confirmed primary hits in the different GBM patient lines were observed. The patient line 206 responded to the greatest number of compounds and line 923 responded to the least amount of active compounds.
# [1] = at 20 µM (top of the series), tumour line C
# [2] = at 21.2 µM (top of the series), tumour line B
# [3] = at 99.2 µM (top of the series), tumour line C
# [4] = at 45.9 µM (top of the series), tumour line B
# [5] = at 46.1 µM (top of the series), tumour line C
# [6] = at 45.9 µM (top of the series), tumour line D
# [7] = at 46 µM (top of the series), tumour line A
# [8] = at 108 µM (top of the series), tumour line B
# [9] = at 108 µM (top of the series), tumour line D
# On the % scale 0 is the no-effect control and ±100 the full control effect; potency means the concentration at half of the fitted maximal effect.
structure (smiles),measurement,setting,value
Clc1ccc(C(Cn2ccnc2)OCc2csc3c(Cl)cccc23)c(Cl)c1 (stereo not given),"activity, negative = cell killing",[1],2.67% (inactive)
same,"activity, negative = cell killing",[2],-18.1% (inactive)
same,Potency,tumour line A,12.6 µM (active)
COC1=CC=C2[C@H]3Cc4ccc(OC)c5c4[C@@]2(CCN3C)[C@H]1O5,"activity, negative = cell killing",[1],-9.82% (inactive)
same,"activity, negative = cell killing",[2],-2.9% (inactive)
same,"activity, negative = cell killing","at 21.2 µM (top of the series), tumour line D",-4.5% (inactive)
same,"activity, negative = cell killing","at 91.6 µM (top of the series), tumour line B",-4.24% (inactive)
same,"activity, negative = cell killing",[3],12% (inactive)
same,Potency,tumour line A,35.5 µM (active)
same,Potency,tumour line D,35.5 µM (active)
C[N+]1(C)[C@@H]2CC[C@H]1CC(OC(=O)c1c[nH]c3ccccc13)C2 (stereo not given in full),"activity, negative = cell killing",[4],-23.1% (inactive)
same,"activity, negative = cell killing",[5],-27.7% (inactive)
N#CC1(N2CCCCC2)CCCCC1,"activity, negative = cell killing",[4],-11.3% (inactive)
same,"activity, negative = cell killing",[6],-14.5% (inactive)
same,"activity, negative = cell killing",[5],-18% (inactive)
CCCCCl,"activity, negative = cell killing",[4],-5.4% (inactive)
same,"activity, negative = cell killing",[6],-17.7% (inactive)
same,"activity, negative = cell killing",[7],-20.4% (inactive)
same,"activity, negative = cell killing",[5],7.44% (inactive)
CN1[C@H]2CC[C@@H]1[C@@H](C(=O)O)[C@@H](OC(=O)c1ccccc1)C2,"activity, negative = cell killing",[4],-13.9% (inactive)
same,"activity, negative = cell killing",[6],-11.4% (inactive)
same,"activity, negative = cell killing",[7],-27% (inactive)
same,"activity, negative = cell killing",[5],-10.2% (inactive)
same,"activity, negative = cell killing",[3],-6.57% (inactive)
same,"activity, negative = cell killing","at 108 µM (top of the series), tumour line A",-26.2% (inactive)
same,"activity, negative = cell killing",[8],-7.59% (inactive)
same,"activity, negative = cell killing",[9],-7.94% (inactive)
CC(=O)OC1CN2CCC1CC2 (stereo not given),"activity, negative = cell killing",[4],-1.18% (inactive)
same,"activity, negative = cell killing",[6],12% (inactive)
same,"activity, negative = cell killing",[5],-1.09% (inactive)
COc1ccc2c3c1O[C@H]1[C@@H](O)C=C[C@H]4[C@@H](C2)NCC[C@@]341,"activity, negative = cell killing",[4],-18.4% (inactive)
same,"activity, negative = cell killing",[6],-17.8% (inactive)
same,"activity, negative = cell killing",[5],-25.3% (inactive)
same,"activity, negative = cell killing",[3],6.81% (inactive)
same,"activity, negative = cell killing",[8],-9.55% (inactive)
same,"activity, negative = cell killing",[9],-1.54% (inactive)
CC(C)Nc1ccc(Nc2ccccc2)cc1,"activity, negative = cell killing",[5],-13.8% (inactive)
same,Potency,tumour line A,11.2 µM (active)
same,Potency,tumour line B,17.8 µM (active)
same,Potency,tumour line D,20 µM (active)
